Several values for one entry are separate records, joined by “and”; a condition that tells them apart may be missing. Identical values can stand only once. Results filed as inconclusive are left out. A call without a number means that no potency is given here. Unmarked numbers belong to inactive results. Activity calls are given as the source filed them. Calls come from the whole dose curve; as a rule, active = well fitted cell-killing curve with a large enough effect; inconclusive = small, poorly fitted or top-dose-only effect, or effect the other way; inactive = flat fitted curve, though single readings scatter. Non-standard residues stand in square brackets, D forms with d. Residues, ends and D or L forms follow the SMILES beside them. Peptide text beside a SMILES is read from it. *: point of attachment. Sta = CC(C)C[C@H](N)[C@@H](O)CC(=O)O; Isovaleryl = CC(C)CC(=O)*
These compounds were tested on OV90 (assay: Primary qHTS to identify gynecologic anti-cancer compounds using libraries of approved drugs and bioactive compounds (AID 1345084; note: nearly all actives have a fitted effect of over 55% in size)). Conditions: Gynecologic cancer cell panel viability, ATPlite luminescence, 48 h; series mostly up to 57.5 µM.
In short: (§1)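 Cells, 1,000 per well, were allowed to settle for 16 h at 37 C before compound addition. Five concentrations were tested for 48 h, and viability was read by ATPlite luminescence after 15 min at room temperature.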
For `COC(=O)[C@H](Cc1ccccc1)NC(=O)[C@@H](N)CC(=O)O` (H-Asp-Phe-OMe), the Potency was “inactive”. With `COc1cc2nc(N3CCN(C(=O)C4CCCO4)CC3)nc(N)c2cc1OC` (stereo unspecified) the Potency was “inactive”. With `NS(=O)(=O)c1cc(C(=O)O)c(NCc2ccco2)cc1Cl` the Potency was “inactive”. For `Cc1cc(=O)oc2cc(O)ccc12`, the Potency was “inactive”. With `CC(C)c1nc(CN(C)C(=O)N[C@H](C(=O)N[C@@H](Cc2ccccc2)C[C@H](O)[C@H](Cc2ccccc2)NC(=O)OCc2cncs2)C(C)C)cs1` the Potency was “inactive”. With `CC1(C)CCC(C)(C)c2cc(NC(=O)c3ccc(C(=O)O)cc3)ccc21` the Potency was “inactive”. `Cc1nc2n(c(=O)c1CCN1CCC(c3noc4cc(F)ccc34)CC1)CCCC2` was tested, and the Potency was “inactive”. In the case of `Cc1cc2cc3c(C)cc(=O)oc3c(C)c2o1`, the Potency is reported as “inactive”. `CCC(C)(Oc1ccc(C2(c3ccc(OC(C)(CC)C(=O)O)cc3)CCCCC2)cc1)C(=O)O` (stereo unspecified) was tested, and the Potency was “inactive”. With `Nc1ncn([C@H]2C[C@H](O)[C@@H](CO)O2)c(=O)n1` the Potency was “inactive”. For `CS(=O)(=O)OCCCCOS(C)(=O)=O`, the Potency was “inactive”. For `CC(C)CC(=O)N[C@H](C(=O)N[C@H](C(=O)N[C@@H](CC(C)C)[C@@H](O)CC(=O)N[C@@H](C)C(=O)N[C@@H](CC(C)C)[C@@H](O)CC(=O)O)C(C)C)C(C)C` (Isovaleryl-VV[Sta]A[Sta]-OH), the Potency was “inactive”. With `CC1=C(C(=O)O)N2C(=O)[C@@H](NC(=O)[C@H](N)C3=CCC=CC3)[C@H]2SC1` the Potency was “inactive”. In the case of `N=C(N=C(N)N)N1CCOCC1`, the Potency is reported as “inactive”. In the case of `O=C(NCC1CCCCN1)c1cc(OCC(F)(F)F)ccc1OCC(F)(F)F` (stereo unspecified), the Potency is reported as “inactive”. `CCC1=C(C)CN(C(=O)NCCc2ccc(S(=O)(=O)NC(=O)NC3CCC(C)CC3)cc2)C1=O` (stereo unspecified) was tested, and the Potency was “inactive”. `CN1C(C(=O)Nc2ccccn2)=C(O)c2sccc2S1(=O)=O` was tested, and the Potency was “inactive”. `O=C(NOCC1CC1)c1ccc(F)c(F)c1Nc1ccc(I)cc1Cl` was tested, and the Potency was 7.08 µM (active) and 3.55 µM (active). For `CN(C)C(=O)COC(=O)Cc1ccc(OC(=O)c2ccc(N=C(N)N)cc2)cc1`, the Potency was “inactive”. With `COC(=O)C1=C(C)NC(C)=C(C(=O)OC(C)C)C1c1cccc2nonc12` (stereo unspecified) the Potency was “inactive”. For `Cn1c(NCCN(CCO)CCCc2ccc([N+](=O)[O-])cc2)cc(=O)n(C)c1=O`, the Potency was “inactive”. In the case of `N=C(N)c1ccc2cc(OC(=O)c3ccc(N=C(N)N)cc3)ccc2c1`, the Potency is reported as “inactive”. `CC(S)C(=O)NCC(=O)O` (stereo unspecified) was tested, and the Potency was “inactive”.

The compounds below were run on PA-1 in the same assay as above. Conditions: Gynecologic cancer cell panel viability, ATPlite luminescence, 48 h; series mostly up to 57.5 µM.
In short: as §1
In the case of `CCC[C@@H]1C[C@@H](C(=O)N[C@@H]([C@H]2O[C@H](SC)[C@H](O)[C@@H](O)[C@H]2O)[C@@H](C)O)N(C)C1`, the Potency is reported as “inactive”. With `COc1ccc(C2(C#N)CCC(C(=O)O)CC2)cc1OC1CCCC1` (stereo unspecified) the Potency was “inactive”. `CC(=O)Nc1ccc(O)cc1` was tested, and the Potency was “inactive”. In the case of `Nc1ccc(S(N)(=O)=O)cc1`, the Potency is reported as “inactive”. In the case of `O=C(c1ccccc1)c1ccc2n1CCC2C(=O)O` (stereo unspecified), the Potency is reported as “inactive”. In the case of `CCN(CCO)CCCC(C)Nc1ccnc2cc(Cl)ccc12` (stereo unspecified), the activity change, negative = cytotoxicity is reported as 16.5% [at 6.55 µM] and 2.35% [at 6.55 µM]. `Clc1ccc(C(Cn2ccnc2)OCc2ccc(Sc3ccccc3)cc2)c(Cl)c1` (stereo unspecified) was tested, and the Potency was “inactive”. For `COCCCN1CCC(NC(=O)c2cc(Cl)c(N)c3c2OCC3)CC1`, the Potency was “inactive”. `O=C(O)CCNC(=O)c1ccc(N=Nc2ccc(O)c(C(=O)O)c2)cc1` was tested, and the Potency was “inactive”. `CCCc1cc(=O)[nH]c(=S)[nH]1` was tested, and the Potency was “inactive”. `Oc1ccc(OCc2ccccc2)cc1` was tested, and the Potency was “inactive”. For `Cc1cccc(C)c1OCC(=O)N[C@@H](Cc1ccccc1)[C@@H](O)C[C@H](Cc1ccccc1)NC(=O)[C@H](C(C)C)N1CCCNC1=O`, the Potency was “inactive”. With `COC(=O)[C@H](Cc1ccccc1)NC(=O)[C@@H](N)CC(=O)O` (H-Asp-Phe-OMe) the Potency was “inactive”. For `NS(=O)(=O)c1cc(C(=O)O)c(NCc2ccco2)cc1Cl`, the Potency was “inactive”. In the case of `Cc1cc(=O)oc2cc(O)ccc12`, the Potency is reported as “inactive”. For `CC(C)c1nc(CN(C)C(=O)N[C@H](C(=O)N[C@@H](Cc2ccccc2)C[C@H](O)[C@H](Cc2ccccc2)NC(=O)OCc2cncs2)C(C)C)cs1`, the Potency was “inactive”. For `CC1(C)CCC(C)(C)c2cc(NC(=O)c3ccc(C(=O)O)cc3)ccc21`, the Potency was “inactive”. With `Cc1nc2n(c(=O)c1CCN1CCC(c3noc4cc(F)ccc34)CC1)CCCC2` the Potency was “inactive”. For `Cc1cc2cc3c(C)cc(=O)oc3c(C)c2o1`, the Potency was “inactive”. In the case of `CCC(C)(Oc1ccc(C2(c3ccc(OC(C)(CC)C(=O)O)cc3)CCCCC2)cc1)C(=O)O` (stereo unspecified), the Potency is reported as “inactive”. For `CS(=O)(=O)OCCCCOS(C)(=O)=O`, the Potency was “inactive”. In the case of `CC(C)CC(=O)N[C@H](C(=O)N[C@H](C(=O)N[C@@H](CC(C)C)[C@@H](O)CC(=O)N[C@@H](C)C(=O)N[C@@H](CC(C)C)[C@@H](O)CC(=O)O)C(C)C)C(C)C` (Isovaleryl-VV[Sta]A[Sta]-OH), the Potency is reported as “inactive”. In the case of `CC1=C(C(=O)O)N2C(=O)[C@@H](NC(=O)[C@H](N)C3=CCC=CC3)[C@H]2SC1`, the Potency is reported as “inactive”. In the case of `N=C(N=C(N)N)N1CCOCC1`, the Potency is reported as “inactive”. For `O=C(NCC1CCCCN1)c1cc(OCC(F)(F)F)ccc1OCC(F)(F)F` (stereo unspecified), the Potency was “inactive”. `CCC1=C(C)CN(C(=O)NCCc2ccc(S(=O)(=O)NC(=O)NC3CCC(C)CC3)cc2)C1=O` (stereo unspecified) was tested, and the Potency was “inactive”. `NNc1nncc2ccccc12` was tested, and the Potency was “inactive”. For `CN1C(C(=O)Nc2ccccn2)=C(O)c2sccc2S1(=O)=O`, the Potency was “inactive”. With `CN(C)C(=O)COC(=O)Cc1ccc(OC(=O)c2ccc(N=C(N)N)cc2)cc1` the Potency was “inactive”. `COC(=O)C1=C(C)NC(C)=C(C(=O)OC(C)C)C1c1cccc2nonc12` (stereo unspecified) was tested, and the Potency was “inactive”. `Cn1c(NCCN(CCO)CCCc2ccc([N+](=O)[O-])cc2)cc(=O)n(C)c1=O` was tested, and the Potency was “inactive”. In the case of `N=C(N)c1ccc2cc(OC(=O)c3ccc(N=C(N)N)cc3)ccc2c1`, the Potency is reported as “inactive”. In the case of `CC(S)C(=O)NCC(=O)O` (stereo unspecified), the Potency is reported as “inactive”.

— PubChem BioAssay (NCATS)
Potency is the fitted concentration of half-maximal effect.
